Test results published in PubChem BioAssay (NCATS).
Inconclusive results are not listed. A number with no mark means an inactive call. Calls of active or inactive are those of the source. Calls come from the whole dose curve; as a rule, active = well fitted inhibition curve with a large enough effect; inconclusive = small, poorly fitted or top-dose-only effect; inactive = no such curve, though single readings can be large or run the other way.

System: Zika virus NS2B-NS3 protease (linked construct)
Experiment: Primary screen NINDS Rhodamine qHTS for Zika virus inhibitors (AID 1347160); note: nearly all actives have a fitted effect of over 55% in size
Conditions: purified NS2B-NS3 protease, Rhodamine110 substrate fluorescence; series mostly up to 57.1 µM; activity change, negative = inhibition: at the top concentration
Summary of the method: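 Kinetic fluorescence (Ex 480 nm, Em 540 nm) over 15 min with 1.5 microM Rhodamine110 peptide and 25 nM linked protease.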
% is set by controls: 0 for no effect and ±100 for the full control effect.

Structure (SMILES)	activity change, negative = inhibition	outcome
COc1cc([C@H]2c3cc(O)c(OC)cc3C[C@@H](CO[C@@H]3O[C@H](CO)[C@@H](O)[C@H](O)[C@H]3O)[C@@H]2CO)ccc1O	-12.8% [at 33.1 µM]	
CCCn1c(=O)c2[nH]c(-c3ccc(OCC(=O)O)cc3)nc2n(CCC)c1=O		inactive
CC(C)c1ccc2c(c1)C(=O)CC1[C@@](C)(C(=O)O)CCC[C@]21C (stereo partly drawn)		inactive [at 33.1 µM]
Cc1cc(Nc2ccc(NC(=O)c3ccc(Nc4ccnc5ccccc45)cc3)cc2)nc(N)n1	-7.83%	
Nc1ncnc2c1nc(N)n2[C@@H]1O[C@H](CO)[C@@H](O)[C@H]1O	22.2%	
C[C@@H]1O[C@@H](OC[C@H]2O[C@@H](OC(CCCCc3ccc(O)cc3)CCc3ccc(O)cc3)[C@H](O)[C@@H](O)[C@@H]2O)[C@H](O)[C@H](O)[C@H]1O (stereo partly drawn)	-6.55% [at 15.1 µM]	
CC1(C)CC[C@]2(C(=O)O[C@@H]3O[C@H](CO)[C@@H](O)[C@H](O)[C@H]3O)CC[C@]3(C)C(=CCC4[C@@]5(C)CC[C@H](O[C@@H]6O[C@H](C(=O)O)[C@@H](O)[C@H](O)[C@H]6O)C(C)(C)C5CC[C@]43C)C2C1 (stereo partly drawn)	-16.1% [at 15.1 µM]	
CC1CCC2(C(=O)O)CCC3(C)C(=CCC4C5(C)CCC(O)C(C)(CO)C5CCC43C)C2C1(C)O (stereo not drawn)	-2.54% [at 33.1 µM]	
COc1ccc(Oc2cc(C)c(-c3csc(NC(=O)c4ccncc4)n3)c(C)c2)cc1	-5.62%	
CC1C(OC(=O)c2ccccc2)C(O)C2C(C(=O)O)=COC(OC3OC(CO)C(O)C(O)C3O)C12 (stereo not drawn)		inactive [at 33.1 µM]
CN(C)C/C=C/C(=O)Nc1cccc(C(=O)Nc2cccc(Nc3ncc(Cl)c(-c4c[nH]c5ccccc45)n3)c2)c1	35.4%	
C=C(C(=O)O)C1CC2=C(C)CCCC2(C)C[C@@H]1O (stereo partly drawn)	-13.5%	
O=C1NC(=O)C(c2cn3c4c(cccc24)CCC3)C1c1c[nH]c2ccccc12 (stereo not drawn)	14.1%	
C/C=C/C1=CC2=C(CO1)C(=O)C(C)(O)C(OC(=O)c1c(C)cc(OC)cc1O)C2 (stereo not drawn)	-4.67% [at 33.1 µM]	
O=C1NC(Cc2ccccc2)C(=O)N2CCCC12 (stereo not drawn)	-12.9%	
C/C1=C\CC[C@]2(C)O[C@@H]2[C@H](O)[C@H](C(C)C)[C@H](OC(=O)/C=C/c2ccccc2)C1	8.73% [at 33.1 µM]	
Cc1cc(N2CCN([C@@H]3CN[C@H](C(=O)N4CCSC4)C3)CC2)n(-c2ccccc2)n1	-17.4%	

Structure (SMILES)	activity change, negative = inhibition	outcome
CO[C@H]1/C=C/C=C/C=C/C[C@H](OC(=O)[C@@H](C)NC(=O)C2CCCCC2)[C@H](C)[C@@H](O)/C(C)=C/CCc2cc(O)cc(c2)NC(=O)C1	-15.5% [at 15.1 µM]	
C=C1C(=O)O[C@H]2C1[C@H](OC(=O)/C(=C/CO)COC(=O)/C(C)=C/CO)CC(=C)[C@@H]1CC(=O)[C@@H](C)[C@@H]12 (stereo partly drawn)		inactive [at 33.1 µM]
Cc1csc(NC(=O)c2ccc(COc3cccc(Cl)c3)o2)n1	79.3%	
CC1(O)CC(O)C2(O)C=COC(O[C@@H]3O[C@H](CO)[C@@H](O)[C@H](O)[C@H]3O)C12 (stereo partly drawn)	-22.3% [at 33.1 µM]	
CC(C)=C/C=C\[C@H](C)[C@H]1CC[C@]2(C)C[C@@H]3C(C)=CC(=O)C3/C(CO)=C\C[C@@H]12 (stereo partly drawn)	-14% [at 33.1 µM]	
C=C(CO[C@@H]1O[C@H](CO[C@@H]2OC[C@](O)(CO)[C@H]2O)[C@@H](O)[C@H](O)[C@H]1O)C1Cc2cc(C(C)=O)ccc2O1 (stereo partly drawn)	-5.28% [at 33.1 µM]	
COC(=O)C[C@H]1[C@]2(C)C3=C(C)[C@H](c4ccoc4)C[C@H]3O[C@@H]2[C@H](OC(C)=O)C2[C@](C)(C(=O)OC)C=CC(=O)[C@@]21C (stereo partly drawn)	-27% [at 33.1 µM]	
COC(=O)C1=CO[C@@H](O[C@@H]2O[C@H](CO[C@@H]3O[C@H](COC(=O)/C=C/c4cc(OC)c(O)c(OC)c4)[C@@H](O)[C@H](O)[C@H]3O)[C@@H](O)[C@H](O)[C@H]2O)[C@@H]2C(CO)=CC[C@H]12	-2.01% [at 15.1 µM]	
CC(C)(O)/C=C/CC(C)(O)C1C(O)CC2(C)C3CCC4C(C)(C)C(=O)CCC4(C)C3CCC12C (stereo not drawn)	-18.4% [at 33.1 µM]	
N=c1nc2n(cc1F)C1OC(CO)C(O)C1O2 (stereo not drawn)		inactive
CC1(C)CCCC2(C)C=C(C(=O)O)C(O)CC12 (stereo not drawn)	14.2%	
C/C(=C/CO)CC[C@@H]1[C@@](C)(O)CCC2C(C)(C)CCC[C@]21C (stereo partly drawn)	-14.7% [at 33.1 µM]	
COc1ccc2c(OC)c3ccoc3nc2c1OC	-13.2%	
O=S(=O)(Nc1ccccn1)c1ccc(N=Cc2c(O)[nH]c3ccc4ncsc4c23)cc1	12% [at 10.7 µM]	
CC(C)(C#N)c1ccc(N2C(=O)OCc3cnc4ccc(-c5cnc6ccccc6c5)cc4c32)cc1	6.42%	
OC[C@H]1O[C@@H](O[C@H]2[C@H](OCCc3ccccc3)O[C@H](CO)[C@@H](O)[C@@H]2O)[C@H](O)[C@@H](O)[C@@H]1O	-17.3% [at 33.1 µM]	
